Five compounds from PubChem BioAssay (NCI) can be followed below.

Compounds without any hit were thinned out: in the full panel of roughly 83,000, 20% have a hit.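 Each cell line was grown in a 96-well plate and treated with one concentration of compound for 48 hours. Values below 10 were considered active.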 Unmarked numbers belong to inactive results. Active and inactive are the calls of the source.

Holding throughout (test): NCI-60 one-dose screen, 48 h (100 = growth as untreated, 0 = no growth, -100 = all killed)
One assay relates to NCI-H23 lung. As to conditions: 10 µM unless noted.
In another assay the test system is NCI-H226 lung. As to conditions: 10 µM unless noted.
A further assay has as its system NCI-H322M lung. As to conditions: 10 µM unless noted.
A further assay concerns HOP-62 NSCLC. As to conditions: 10 µM unless noted.
Another assay concerns NCI-H460 lung. As to conditions: 10 µM unless noted.
Another assay deals with HOP-92 NSCLC. As to conditions: 10 µM.
A further assay concerns NCI-H522 lung. As to conditions: 10 µM unless noted.
The test system of another assay is A549/ATCC NSCLC. To be noted: 10 µM unless noted.
In a further assay the test system is 786-0 renal. To be noted: 10 µM unless noted.
A further assay concerns COLO 205 colon. To be noted: 10 µM unless noted.
A further assay concerns DU-145 prostate. To be noted: 10 µM unless noted.
In another assay the test system is K-562 leukemia. As to conditions: 10 µM unless noted.
A further assay relates to MALME-3M melanoma. To be noted: 10 µM unless noted.
The subject of another assay is RXF 393 renal. As to conditions: 10 µM unless noted.
Another assay concerns SF-268 CNS. To be noted: 10 µM unless noted.
A further assay concerns SF-295 CNS. As to conditions: 10 µM unless noted.
The subject of the next assay is SF-539 CNS. As to conditions: 10 µM unless noted.
A further assay relates to UACC-257 melanoma. As to conditions: 10 µM unless noted.
The subject of the next assay is M14 melanoma. To be noted: 10 µM unless noted.
For another assay, the system named is MDA-MB-231 breast. As to conditions: 10 µM unless noted.

On to `O=C1c2ccccc2C(=O)C(Cl)C1Cl` (stereo not drawn), for which the growth in the assay with NCI-H23 lung was 83.8%; with NCI-H226 lung, -74.2% (active); in the assay on NCI-H322M lung it was 96.1%; in the assay with HOP-62 NSCLC it was 87.9%; with NCI-H460 lung it was 101%; in the assay with HOP-92 NSCLC it was -62.4% (active). Moreover, the growth was -65% (active) with NCI-H522 lung; 104% with A549/ATCC NSCLC; 16.8% in the assay on 786-0 renal; -94.3% (active) in the assay with COLO 205 colon; 97.8% with DU-145 prostate; -7.91% (active) with K-562 leukemia. Besides, the growth in the assay on MALME-3M melanoma is -98.5% (active); with RXF 393 renal, -9.44% (active); in the assay on SF-268 CNS, 87.5%; in the assay on SF-295 CNS, 94.3%; with SF-539 CNS, 89.5%; with UACC-257 melanoma it was 0.891% (active). The growth with M14 melanoma is 76.7%.
For `Cc1ccc(C(=O)OC(C(=O)O)C(OC(=O)c2ccc(C)cc2)C(=O)O)cc1` (stereo not drawn) (tested in a mixture with another compound), the growth in the assay on NCI-H23 lung is 41.4%; in the assay with NCI-H226 lung it was 51.1%; with NCI-H322M lung, 83.2%; with HOP-62 NSCLC, 66.1%; in the assay with NCI-H460 lung, 52.4%; with HOP-92 NSCLC it was 17.7%. Further, the growth in the assay on NCI-H522 lung was 52.6%; with A549/ATCC NSCLC it was 71%; with 786-0 renal, 46%; in the assay with COLO 205 colon it was 48.9%; in the assay on DU-145 prostate, 76%; in the assay with K-562 leukemia it was 11.1%. Moreover, the growth with MALME-3M melanoma was 51.6%; in the assay on RXF 393 renal, 54.1%; in the assay with SF-268 CNS, 68.5%; in the assay with SF-295 CNS it was 61.8%; with SF-539 CNS it was 70.2%; with UACC-257 melanoma, 46.1%. Moreover, in the assay with M14 melanoma, the growth is 45.2%.
On to `NCCc1ccc(OCc2ccccc2)c(OCc2ccccc2)c1`, for which the growth in the assay with NCI-H23 lung was 87.6%; with NCI-H226 lung, 103%; in the assay with NCI-H322M lung, 85.4%; in the assay with HOP-62 NSCLC it was 87.3%; in the assay with NCI-H460 lung, 60.6%; in the assay on HOP-92 NSCLC it was -2.74% (active). Besides, the growth in the assay on 786-0 renal is 84.2%; in the assay on COLO 205 colon, 13.5%; in the assay with DU-145 prostate, 97.3%; in the assay with K-562 leukemia, 30.8%; in the assay with MALME-3M melanoma, 106%; in the assay on MDA-MB-231 breast, 79.2%. Further, the growth with RXF 393 renal is 62.2%; in the assay on SF-268 CNS it was 89.2%; with SF-295 CNS, 97.1%; with SF-539 CNS, 93.1%; in the assay on M14 melanoma, 102%.
Turning to `CC[C@@]1(O)C[C@H](OC2CC(N(C)C)C(O)C(C)O2)c2c(O)c3c(c(O)c2[C@H]1OC1CC(N(C)C)C(O)C(C)O1)C(=O)c1cccc(O)c1C3=O` (stereo partly drawn), the growth in the assay on NCI-H23 lung was -37.2% (active); with NCI-H226 lung it was -16.2% (active); in the assay with NCI-H322M lung, -31.5% (active); in the assay on HOP-62 NSCLC, -20.2% (active); in the assay on NCI-H460 lung, -4.36% (active); in the assay on NCI-H522 lung, -65% (active). Further, the growth in the assay on A549/ATCC NSCLC was 1.57% (active); with 786-0 renal, -2.72% (active); in the assay on COLO 205 colon, -20.5% (active); in the assay on DU-145 prostate it was -4.8% (active); with K-562 leukemia, -28.5% (active); in the assay with MALME-3M melanoma it was -93.7% (active). The growth with MDA-MB-231 breast is -9.74% (active); with RXF 393 renal it was 0.503% (active); with SF-268 CNS it was -19.3% (active); with SF-295 CNS, -27.2% (active); in the assay on SF-539 CNS, -48.9% (active); with UACC-257 melanoma, 2.59% (active). In addition, in the assay on M14 melanoma, the growth is -87.2% (active).
On to `COc1ccc(OC)c(/C=C/[N+](=O)[O-])c1`, for which the growth in the assay with NCI-H23 lung is 6.9% (active); in the assay on NCI-H226 lung, 11.8%; in the assay on NCI-H322M lung, 69.6%; with HOP-62 NSCLC, 10.5%; in the assay with NCI-H460 lung, -4.3% (active); with HOP-92 NSCLC it was -18% (active). Besides, the growth in the assay on NCI-H522 lung was -64.1% (active); in the assay on A549/ATCC NSCLC, 28.1%; with 786-0 renal, -75.2% (active); with COLO 205 colon, -51.6% (active); in the assay with DU-145 prostate it was 19.8%; in the assay with K-562 leukemia, 4.27% (active). Besides, the growth is 24.9% in the assay with MALME-3M melanoma; 5.7% (active) in the assay on MDA-MB-231 breast; -88.7% (active) in the assay on RXF 393 renal; 13.1% in the assay on SF-268 CNS; -6.84% (active) in the assay on SF-539 CNS; -12% (active) with UACC-257 melanoma. In the assay with M14 melanoma, the growth was -11.5% (active).
